Test results reported in PubChem BioAssay (NCATS).
A number with no mark means an inactive call. Records with an inconclusive call do not appear. The source made the active and inactive calls. Unless noted, calls come from the whole dose curve; as a rule, active = well fitted curve in either direction with a large enough effect (not every such curve was filed as active); inconclusive = small, poorly fitted or top-dose-only effect, or another doubt; inactive = flat fitted curve, though single readings scatter.

Key:
[1] = target: Lysosomal acid glucosylceramidase (Homo sapiens) (UniProt P04062); test: Glucocerebrosidase-p2 (AID 348; in the data active = potency below about 10 µM; note: potency is the fitted concentration of half-maximal effect); settings: purified GBA, blue fluorogenic substrate, 40 min
Lysosomal acid glucosylceramidase (Homo sapiens), sequence (P04062 whole entry, looked up): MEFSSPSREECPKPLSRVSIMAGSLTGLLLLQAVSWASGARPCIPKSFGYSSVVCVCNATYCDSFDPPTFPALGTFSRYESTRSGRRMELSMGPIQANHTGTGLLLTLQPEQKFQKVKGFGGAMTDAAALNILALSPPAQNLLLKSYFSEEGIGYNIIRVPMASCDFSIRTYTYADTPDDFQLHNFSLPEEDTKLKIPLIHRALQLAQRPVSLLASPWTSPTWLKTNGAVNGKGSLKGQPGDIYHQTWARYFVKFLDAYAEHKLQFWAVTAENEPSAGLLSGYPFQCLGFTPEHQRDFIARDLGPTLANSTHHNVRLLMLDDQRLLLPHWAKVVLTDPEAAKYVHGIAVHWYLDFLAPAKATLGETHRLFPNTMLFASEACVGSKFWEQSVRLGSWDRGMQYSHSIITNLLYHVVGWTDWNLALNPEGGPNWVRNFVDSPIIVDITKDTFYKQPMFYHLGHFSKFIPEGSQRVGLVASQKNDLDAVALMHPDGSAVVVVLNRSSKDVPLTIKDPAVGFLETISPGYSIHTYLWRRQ
Method in brief: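 Normal human glucocerebrosidase (0.2 nM) with blue fluorogenic substrate (80 uM final) in citrate/phosphate pH 5.9 with 10mM sodium taurocholate, 0.01% tween-20; 40 min RT, NaOH/glycine stop; fluorescence Ex 365/Em 440; AC50 from a titration from 0.6 nM upwards.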

[2] = AP1 Signaling Pathway (AID 357); settings: ME-180 AP-1-bla reporter, EGF-induced, beta-lactamase ratio, 5 h; at 7.69 µM (top of the series) unless noted;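 note: ME-180 reporter cells stimulated with EGF at its EC50 level; % is set by controls: 0 for no effect and ±100 for the full control effect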
Method in brief: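 AP-1-bla ME-180 cells, Opti-MEM + 0.5% dialyzed FBS, plated overnight 37 °C. Cpd titration + EC50 EGF, 5 h 37 °C. CCF4 2.5 h RT; ex 405, em 460/530 ratio → %activity, AC50.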

[3] = target: Cytochrome P450 1A2 (Homo sapiens) (UniProt P05177); test: p450-cyp1a2 (AID 410; calls by dose curve; note: potency is the fitted concentration of half-maximal effect;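 for activity change, negative = inhibition: -100% = full effect of reference inhibitor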); settings: recombinant CYP1A2, luciferin-ME demethylation, luminescence; series mostly up to 11.4 µM
Cytochrome P450 1A2 (Homo sapiens), sequence (P05177 whole entry, looked up): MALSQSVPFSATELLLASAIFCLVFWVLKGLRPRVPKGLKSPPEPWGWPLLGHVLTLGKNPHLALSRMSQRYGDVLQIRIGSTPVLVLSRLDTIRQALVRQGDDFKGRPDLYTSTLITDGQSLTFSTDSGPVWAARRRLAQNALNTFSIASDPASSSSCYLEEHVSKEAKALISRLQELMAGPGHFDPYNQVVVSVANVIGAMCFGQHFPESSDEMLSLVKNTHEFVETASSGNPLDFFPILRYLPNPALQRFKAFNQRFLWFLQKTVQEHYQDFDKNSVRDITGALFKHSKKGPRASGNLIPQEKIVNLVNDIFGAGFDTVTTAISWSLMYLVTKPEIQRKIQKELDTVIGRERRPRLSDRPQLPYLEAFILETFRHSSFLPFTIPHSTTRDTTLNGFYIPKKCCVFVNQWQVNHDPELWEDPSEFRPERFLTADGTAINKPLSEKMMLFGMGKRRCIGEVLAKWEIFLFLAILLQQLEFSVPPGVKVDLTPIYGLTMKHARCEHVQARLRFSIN
Method in brief: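 20nM CYP1A2, 100uM Luciferin-ME (=Km), 100mM KPO4; cpd 10 min RT; +NADPH regen, 60 min RT; stop/detect 20 min; luminescence. Normalized to furafylline 57 uM = full inhibition.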

[4] = NFAT Signaling Pathway (AID 444); settings: Jurkat NFAT-bla M1, carbachol, beta-lactamase ratio, 5 h; at 7.69 µM (top of the series) unless noted;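 note: carbachol stimulus at about its EC50 of 1 µM final; % is set by controls: 0 for no effect and ±100 for the full control effect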
Method in brief: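 Read-out: CCF4 FRET ratio (460 nm/530 nm) after 1 h RT dye loading, used for %activity and AC50 from titration series. Cells: Jurkat NFAT-β-lactamase/M1 line, treated with compound plus 1 uM carbachol for 5 h, 37 °C.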

[5] = Stat Signaling Pathway (AID 446); settings: ME-180 (cervical carcinoma) SIE beta-lactamase reporter, IL-6 stimulated, 5 h; at 7.69 µM (top of the series) unless noted;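 note: ME-180 cervical cancer cells given 40 pM IL-6 alongside compound; SIE-controlled beta-lactamase reporter measured as 460/530 nm FRET emission ratio; % is set by controls: 0 for no effect and ±100 for the full control effect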
Method in brief: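 Emission at 460 and 530 nm (excitation 405 nm) reports SIE-controlled beta-lactamase in ME-180 cells. Cells received compound with 40 pM IL-6 for 5 hrs at 37 C; data scaled between 300 pM IL-6 and 125 nM JAK-inhibitor controls.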

[6] = target: Glucocorticoid receptor (Homo sapiens) (UniProt P04150); test: GR-GFP Redistribution (AID 450;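 active = compounds whose dose series gives a full or clear partial fitted curve of increased nuclear translocation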; note: potency is the fitted concentration of half-maximal effect); settings: U2OS GR-GFP nuclear translocation, laser cytometry, 2 h
Glucocorticoid receptor (Homo sapiens), sequence (P04150 whole entry, looked up, the tested form may be a part): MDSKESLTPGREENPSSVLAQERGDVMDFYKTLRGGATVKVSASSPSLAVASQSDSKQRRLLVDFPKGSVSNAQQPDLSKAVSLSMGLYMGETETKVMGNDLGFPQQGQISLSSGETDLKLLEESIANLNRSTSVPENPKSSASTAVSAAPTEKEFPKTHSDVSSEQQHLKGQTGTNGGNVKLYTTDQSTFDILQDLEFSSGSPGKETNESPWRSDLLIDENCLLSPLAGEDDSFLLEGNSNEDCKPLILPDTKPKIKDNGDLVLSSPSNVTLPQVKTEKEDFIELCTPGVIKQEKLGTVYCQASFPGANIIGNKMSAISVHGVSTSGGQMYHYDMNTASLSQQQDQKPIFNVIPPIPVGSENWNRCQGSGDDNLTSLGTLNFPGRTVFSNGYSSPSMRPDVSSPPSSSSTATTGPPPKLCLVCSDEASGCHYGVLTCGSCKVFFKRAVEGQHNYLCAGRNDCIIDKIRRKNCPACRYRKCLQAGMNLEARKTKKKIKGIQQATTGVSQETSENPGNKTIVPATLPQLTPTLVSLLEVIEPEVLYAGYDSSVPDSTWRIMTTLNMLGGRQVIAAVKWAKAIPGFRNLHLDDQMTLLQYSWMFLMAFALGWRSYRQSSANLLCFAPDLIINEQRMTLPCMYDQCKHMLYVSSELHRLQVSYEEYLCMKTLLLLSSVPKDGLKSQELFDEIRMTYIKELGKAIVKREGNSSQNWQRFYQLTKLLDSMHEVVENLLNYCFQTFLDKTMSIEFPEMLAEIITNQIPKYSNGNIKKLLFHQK

[7] = target: Glucocorticoid receptor (Homo sapiens) (UniProt P04150); test: GR-EFC Redistribution (AID 451; calls by dose curve; note: potency is the fitted concentration of half-maximal effect); settings: CHO-K1 GR-EFC translocation, beta-gal luminescence, 2 h
Method in brief: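 Translocation of GR-ED fusion to nuclear EA restores b-gal, read by luminescence after 1 h room-temperature detection. Engineered CHO-K1 biosensor cells, 1,000/well, exposed 2 h at 37 C to titrations up to 46 uM final.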

[8] = target: Mitogen-activated protein kinase 10 (Mus musculus) (UniProt Q61831); test: JNK3 AlphaScreen Assay (AID 530); settings: JNK3 lysate, c-Jun phosphorylation; series mostly up to 11.4 µM;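 note: kinase came from lysate of stimulated human HepG2 cells; signal reports phosphorylation of biotinylated GST-cJun 1-79 at Ser73 with 10 µM ATP; % is set by controls: 0 for no effect and ±100 for the full control effect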
Method in brief: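 Kinase buffer: 20 mM Tris-HCl pH 7.6, 10 mM MgCl2, 1 mM DTT, 0.1 mM Na3VO4, 0.01% Tween-20; ATP 10 uM. Substrate biotin-GST-cJun(1-79), enzyme from activated HepG2 lysates. Detection by Ser73 phospho-antibody AlphaScreen.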

[9] = target: 3',5'-cyclic-AMP phosphodiesterase 4B (Homo sapiens) (UniProt Q07343); test: qHTS Assay for Inhibitors of PDE-IV (AID 607; active = well fitted activation curve with a large enough effect in the main read-out, with a control signal flat, not every such curve was filed as active; note: % of control where 0% means no effect); settings: HEK293 ACTOne CNG channel cells, membrane potential fluorescence; series mostly up to 22.9 µM
3',5'-cyclic-AMP phosphodiesterase 4B (Homo sapiens), sequence (Q07343 whole entry, looked up): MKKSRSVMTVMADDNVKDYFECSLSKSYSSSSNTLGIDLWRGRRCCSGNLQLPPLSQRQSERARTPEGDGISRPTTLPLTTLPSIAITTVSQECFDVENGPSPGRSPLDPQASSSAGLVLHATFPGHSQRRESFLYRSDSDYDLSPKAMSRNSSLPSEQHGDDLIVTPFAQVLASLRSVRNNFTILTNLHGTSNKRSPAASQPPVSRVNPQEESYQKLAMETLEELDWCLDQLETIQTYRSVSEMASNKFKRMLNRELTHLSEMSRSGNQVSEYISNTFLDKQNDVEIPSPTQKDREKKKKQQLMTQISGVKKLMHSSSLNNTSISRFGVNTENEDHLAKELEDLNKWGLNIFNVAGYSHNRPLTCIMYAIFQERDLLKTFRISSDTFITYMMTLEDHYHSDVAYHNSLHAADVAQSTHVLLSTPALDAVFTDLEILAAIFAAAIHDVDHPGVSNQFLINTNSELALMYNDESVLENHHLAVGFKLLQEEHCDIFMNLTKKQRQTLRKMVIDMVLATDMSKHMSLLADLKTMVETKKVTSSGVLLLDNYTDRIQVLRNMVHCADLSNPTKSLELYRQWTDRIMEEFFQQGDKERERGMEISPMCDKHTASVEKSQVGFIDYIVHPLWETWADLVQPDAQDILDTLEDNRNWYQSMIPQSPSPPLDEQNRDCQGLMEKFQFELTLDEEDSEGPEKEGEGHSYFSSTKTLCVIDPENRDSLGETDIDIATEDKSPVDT
Method in brief: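 The readout is membrane depolarisation from a cAMP-sensing CNG channel, detected with a potential dye at ex 535/em 590. Cells were HEK293-derived (endogenous PDE-IV) at 1000 cells/well, titrated up to 22.9 uM final.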

Row | Compound | Potency [1] | activity change, negative = inhibition [2] | activity change, negative = inhibition [3] | activity change, negative = inhibition [4] | activity, negative = inhibition [5] | Potency [6] | Potency [7] | Potency [8] | Potency [9] | Potency [3]
1 | Cc1ccccc1S(=O)(=O)O[C@@H]1NS(=O)(=O)c2ccccc21 | > 11.4 µM | 6.97% | 13.5% [at 2.29 µM] | 10.8% | 0.825% | > 46 µM | > 9.22 µM | inactive | inactive | 
2 | O=C(NNC(=O)c1ccncc1)c1ccncc1 | > 11.4 µM | 4.63% |  | 6.39% | 2.81% | > 46 µM | > 9.22 µM | inactive | inactive | inactive
3 | O=C(O)c1ccc(C(=O)Nc2cccc3ccccc23)c(C(=O)O)c1 | > 11.4 µM | 4.87% | -6.2% [at 2.29 µM] | 5.96% | 0.708% | > 46 µM | > 9.22 µM | inactive | inactive | 
4 | Cc1noc(NC(=O)Nc2ccccc2F)c1C#N | > 11.4 µM | -0.973% |  | 11.4% | -14.1% | > 46 µM | > 9.22 µM | inactive | inactive | 0.794 µM (active)
5 | CN(C)CCn1c(CO)nc2c1c(=O)n(C)c(=O)n2C | > 11.4 µM | 1.13% |  | 1.85% | 6.5% | > 46 µM | > 9.22 µM | inactive | inactive | inactive
6 | OCCCNc1ncnc2[nH]ncc12 | > 11.4 µM | 7.33% |  | 0.588% | -7.35% | > 46 µM | > 9.22 µM | inactive | inactive | 6.31 µM (active)
7 | Cc1ncc(CN=Cc2ccc(Cl)cc2)c(N)n1 | > 11.4 µM | -0.312% |  | 23.1% | 3.08% | > 46 µM | > 9.22 µM | inactive | inactive | 5.01 µM (active)
8 | Cn1ncc2c(Cl)ncnc21 | > 11.4 µM | 2.44% |  | 17.9% | 13.8% | > 46 µM | > 9.22 µM | inactive | inactive | inactive
9 | N[C@H](C(=O)O)[C@@H](O)c1cnc[nH]1 | > 11.4 µM | 6.1% |  | -4.22% | 2.54% | > 46 µM | > 9.22 µM | inactive | inactive | inactive
10 | NCCSS(=O)(=O)CCN | > 11.4 µM | 7.23% | -17.1% [at 2.29 µM] | 7.63% | -25% | > 46 µM | > 9.22 µM | inactive | inactive | 
11 | Cc1ccc(S(=O)(=O)Oc2cc(N)c3c(n2)CCC3)cc1 | > 11.4 µM | 11.1% | -19.4% [at 2.29 µM] | 9.71% | -5.99% | > 46 µM | > 9.22 µM | inactive | inactive | 
12 | O=S(O)O.O=S(O)O.[Co].[NH2-].[NH2-].[NH2-].[NH2-] | > 11.4 µM | -7.83% |  | 15.9% | 26% | > 46 µM | > 9.22 µM | inactive | inactive | inactive
13 | C/C(=C\c1ccc(Cl)cc1)C(C)(C)C(=O)O | > 11.4 µM | 2.81% |  | -8.85% | -7.44% | > 46 µM | > 9.22 µM | inactive | inactive | inactive
14 | O=C(O)[C@@H]1[C@@H](C(=O)Nc2ccccc2)[C@@H]2C=C[C@@H]1O2 | > 11.4 µM | 3.5% | -18.1% [at 2.29 µM] | 8.21% | -5.22% | > 46 µM | > 9.22 µM | inactive | inactive | 
15 | O=C(O)/C=C(/C(=O)O)[C@]12CCN3CC4=CCO[C@@H]5CC(=O)N[C@@H]1[C@H]5[C@H]4C[C@H]32 | > 11.4 µM | 9.14% | -15% [at 2.29 µM] | -1.3% | -7.59% | > 46 µM | > 9.22 µM | inactive | inactive | 
